nsP2pro inh: inhibitors of chikungunya virus nsP2 protease; FRET peptide cleavage, nsP2pro, fluorescence 1 h; Potency, µM (highest dose often 24.9 µM), usual class: inhibitors; hit rate 1.1% among 31,000; also: nearly all actives have a fitted effect of over 60% in size
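FRET cleavage of 2.5 uM peptide 2 by 150 nM CHIKV protease domain at pH 8.0 (Tris, Tween 20). Compounds at 7 concentrations (up to 25 uM) preincubated 15 min. Fluorescence read after 1 h at room temperature.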
nsP2 cell sec: cell-based CHIKV nsP2 protease inhibition, secondary; shares compounds with nsP2pro inh; cell-based CHIKV nsP2 protease reporter assay; Potency, µM (titrated, usually from 51.1 µM), actives largely listed as inhibitors; hit rate 10% among 450; AID 1964100; also: nearly all actives have a fitted effect of over 70% in size
Target sequence (Q8JUX6 220-798 limits assumed): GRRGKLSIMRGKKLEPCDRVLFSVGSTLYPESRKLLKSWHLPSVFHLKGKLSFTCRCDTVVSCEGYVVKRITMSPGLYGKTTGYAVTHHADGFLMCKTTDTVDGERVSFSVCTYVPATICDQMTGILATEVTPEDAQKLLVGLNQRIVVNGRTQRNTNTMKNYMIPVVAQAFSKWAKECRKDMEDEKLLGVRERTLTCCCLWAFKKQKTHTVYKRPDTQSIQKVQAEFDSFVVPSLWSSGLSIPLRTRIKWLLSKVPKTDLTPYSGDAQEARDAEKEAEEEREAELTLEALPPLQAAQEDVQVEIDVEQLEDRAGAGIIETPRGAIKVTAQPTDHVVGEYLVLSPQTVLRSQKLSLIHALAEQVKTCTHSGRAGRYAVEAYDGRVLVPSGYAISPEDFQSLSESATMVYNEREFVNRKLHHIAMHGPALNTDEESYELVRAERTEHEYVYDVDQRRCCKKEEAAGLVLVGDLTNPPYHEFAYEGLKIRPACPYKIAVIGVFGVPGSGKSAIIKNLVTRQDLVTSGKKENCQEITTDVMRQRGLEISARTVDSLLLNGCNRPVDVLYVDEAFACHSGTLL
NSP2 full ctr: inhibits full-length CHIKV NSP2 enzyme; shares compounds with nsP2pro inh; Full-length CHIKV NSP2 protease enzymatic counterscreen; Potency, µM (doses to about 50.7 µM), actives largely listed as inhibitors; hit rate 39% among 410; also: nearly all actives have a fitted effect of over 65% in size
Furin counterscr: selectivity counter-screen for CHIKV nsP2 protease inhibitors: human furin. shares compounds with nsP2pro inh. Recombinant human furin enzymatic counterscreen, fluorogenic substrate. Potency, µM (doses to about 50.6 µM), actives largely listed as inhibitors. hit rate 6% among 410. AID 1964102
nsP2 NS23 pep: nsP2pro inhibition on native NS2/3 peptide substrate; Purified CHIKV nsP2 protease, endogenous NS2/3 peptide cleavage; shares compounds with nsP2pro inh; hit rate 34% among 410; Potency, µM (series often up to 51 µM), actives largely listed as inhibitors; AID 1964103; also: nearly all actives have a fitted effect of over 55% in size
Papain cs: inhibits papain in a CHIKV nsP2 protease selectivity counterscreen; shares compounds with nsP2pro inh; purified papain protease activity, enzymatic inhibition; Potency, µM (top dose mostly 51 µM), most hits filed as inhibitors; hit rate 5% among 410
nsP2pro conf qHTS: confirmation of CHIKV nsP2 protease inhibitors; shares compounds with nsP2pro inh; CHIKV nsP2 protease enzymatic activity, qHTS; Potency, µM (titrated, usually from 25.5 µM), usual class: inhibitors; hit rate 43% among 410; AID 1964105; also: nearly all actives have a fitted effect of over 75% in size
HCV NS3 4A cs: selectivity counter-screen for CHIKV nsP2 protease inhibitors: HCV NS3/4A; shares compounds with nsP2pro inh; HCV NS3/4A protease biochemical counterscreen; Potency, µM (titrated, usually from 50.9 µM), actives largely listed as inhibitors; hit rate 20% among 410; AID 1964106; also: nearly all actives have a fitted effect of over 55% in size
Numbers stand for hits; [ ] = dose if it differs, or a comment. This is one part of a sample in which hits are shown more often than they occur. Calls follow the shape of the full dose curve.

C=C(C)C(=O)O[C@H]1C[C@@](C)(O)C2(O)CCC(C)(/C=C3/OC(=O)C(COC)=C31)O2 (stereo partly drawn) was read as nsP2pro inh inconclusive, nsP2 cell sec inconclusive, NSP2 full ctr inconclusive, Furin counterscr inactive, nsP2 NS23 pep inconclusive, Papain cs inactive, nsP2pro conf qHTS inconclusive and HCV NS3 4A cs inconclusive.
O=C(Nc1cccc(Cc2ccccc2)n1)c1ccc(-c2cccc([N+](=O)[O-])c2)o1 was read as nsP2pro inh 10µM, nsP2 cell sec inactive, NSP2 full ctr inconclusive, Furin counterscr inactive, nsP2 NS23 pep inactive, Papain cs inactive, nsP2pro conf qHTS inconclusive and HCV NS3 4A cs inactive.
Screening CC1CCC(=O)CC(O)C(O)CC(=O)O1 (stereo not drawn) returned nsP2pro inh inconclusive, nsP2 cell sec inactive, NSP2 full ctr inactive, Furin counterscr inactive, nsP2 NS23 pep inactive, Papain cs inactive, nsP2pro conf qHTS inactive and HCV NS3 4A cs inactive.
For C[C@]12CCC[C@](C)(C(=O)O)C1CCC13C=C(CO)C(CCC12)C3 (stereo partly drawn) the results were nsP2pro inh inactive.
Screening COc1ccc(CNC(=O)c2cc3c(=O)[nH]c4ccccc4c3n2C)c(OC)c1 returned nsP2pro inh inactive.
For O=C(c1ccc(N2CCC(O)CC2)nc1)N1CCC(N2CCOCC2)CC1 the results were nsP2pro inh inactive.
For Cc1ccccc1-c1nccc2c(=O)cc(C3=CCOCC3)oc12 the results were nsP2pro inh inactive.
For O=C(O)c1cc(-c2c(-c3ccccc3)nn3ccccc23)n[nH]c1=O the results were nsP2pro inh inactive.
For Cc1cc2c(cc1S(=O)(=O)Nc1cccc(C(F)(F)F)c1)OCCN2C the results were nsP2pro inh inactive.
Screening c1cc(-c2cnn3cc(-c4ccc(N5CCNCC5)cc4)cnc23)c2cccnc2c1 returned nsP2pro inh inactive.
Screening CCOC(=O)c1ccc(NC2SC(=O)N(Cc3cccc(C(=O)O)c3)C2=O)cc1 (stereo not drawn) returned nsP2pro inh 7.9µM and nsP2 cell sec inactive.
CC(=O)Nc1cccc2c1c(Sc1ccc(Cl)cc1)c(C)n2CC(=O)O was read as nsP2pro inh 9.88µM, nsP2 cell sec inactive, NSP2 full ctr inactive, Furin counterscr inactive, nsP2 NS23 pep inactive, Papain cs inactive, nsP2pro conf qHTS inactive and HCV NS3 4A cs inactive.
`C[C@H]1CC[C@@]2(OC1)O[C@H]1CC3C4CC[C@H]5C[C@@H](O)CC[C@]5(C)C4=CC(=O)[C@]3(C)[C@H]1[C@@H]2C` (stereo partly drawn) gave nsP2pro inh inactive.
For Nc1ccccc1OC1=NS(=O)(=O)c2ccccc21 the results were nsP2pro inh 10µM, nsP2 cell sec inactive, NSP2 full ctr inconclusive, Furin counterscr inactive, nsP2 NS23 pep inactive, Papain cs inactive, nsP2pro conf qHTS inactive and HCV NS3 4A cs inactive.
For COC(=O)N(C)Cc1cccc(N2CCN(C(c3ccccc3)c3ccccc3)CC2)c1 the results were nsP2pro inh inactive.
`CC(CN(C)C)CN1c2ccccc2Sc2ccc(C(F)(F)F)cc21` (stereo not drawn) gave nsP2pro inh inactive.
`CN(C)C(=O)CCC(=O)N1CC[C@@](C)(O)[C@@H](Cc2ccccc2)C1` gave nsP2pro inh inactive.
For Nc1nc2ccc(OC(F)(F)F)cc2s1 the results were nsP2pro inh inactive.
For Cc1cn(C)c(CC(=O)Nc2cccc(C#N)c2)c1C(=O)O the results were nsP2pro inh inactive.
Screening C=CCN1CCN(C(=O)[C@@H]2Cc3c[nH]c4cccc(c34)[C@H](CC(C)C)N2)CC1 returned nsP2pro inh inactive.
C=C1C[C@]23C[C@H]1CC[C@H]2[C@@]12CC[C@H](O)[C@@](C)(C(=O)O1)[C@H]2[C@@H]3C(=O)O was read as nsP2pro inh inactive.
COC1=C(OC)C(=O)C(CC=C(C)CCC=C(C)CCC=C(C)CCC=C(C)CCC=C(C)CCC=C(C)CCC=C(C)CCC=C(C)CCC=C(C)CCC=C(C)C)=C(C)C1=O was read as nsP2pro inh inactive[2.68 µM].
C=C1C(=O)OC2C1CCC1(C)C(O)CCC(=C)C21 (stereo not drawn) was read as nsP2pro inh inactive.
For C[C@@H]1O[C@@H](O[C@H]2[C@H](O)[C@@H](C(=O)O)O[C@@H](O[C@H]3CC[C@@]4(C)C(CC[C@]5(C)C4CC=C4C6CC(C)(C)CC[C@]6(C(=O)O)CC[C@]45C)C3(C)C)[C@@H]2O[C@@H]2OC[C@@H](O)[C@H](O)[C@H]2O)[C@H](O)[C@H](O)[C@H]1O (stereo partly drawn) the results were nsP2pro inh inactive[5.1 µM].
CC(=O)OC1CC2C(C)(C)C(=O)C=CC2(C)C2CC(=O)C3=C(CCC3C3=CC(O)OC3=O)C12C (stereo not drawn) was read as nsP2pro inh inactive.
Screening CC(C)N1C[C@@H]2OCC(=O)N(Cc3ccccc3)[C@@H]2C1 returned nsP2pro inh inactive.
Screening O=[N+]([O-])c1cc(Cl)ccc1S(=O)(=O)N1CCN(Cc2ccccc2)CC1 returned nsP2pro inh inactive.
`CC(NC(CCc1ccccc1)C(=O)O)C(=O)N1C(=O)N(C)CC1C(=O)O` (stereo not drawn) gave nsP2pro inh inconclusive, nsP2 cell sec inactive, NSP2 full ctr 15µM, Furin counterscr inactive, nsP2 NS23 pep inactive, Papain cs inactive, nsP2pro conf qHTS inconclusive and HCV NS3 4A cs inactive.
CCOC(=O)N1CCN(C(=O)Cn2sc3nc(C)cc(C)c3c2=O)CC1 was read as nsP2pro inh 3.9µM, nsP2 cell sec inactive, NSP2 full ctr inconclusive, Furin counterscr inactive, nsP2 NS23 pep 21µM, Papain cs inactive, nsP2pro conf qHTS 4µM and HCV NS3 4A cs inactive.
`C/C(=C\c1csc(C)n1)[C@@H]1C[C@@H]2O[C@]2(C)CCC[C@H](C)[C@H](O)[C@@H](C)C(=O)C(C)(C)[C@@H](O)CC(=O)O1` gave nsP2pro inh inactive.
For N[C@@H](Cc1ccc(O)c(O)c1)C(=O)O the results were nsP2pro inh inactive[0.199 µM].
CC(=O)OCC1(O)CCC2C(COC3OC(CO)C(O)C(O)C3OC(=O)/C=C/c3ccc(O)cc3)=COC(OC(=O)CC(C)C)C21 (stereo not drawn) was read as nsP2pro inh inactive.
Screening Cc1cc(C)cc(N(CC(=O)Nc2c(C)cc(C)cc2C)S(=O)(=O)c2c(C)nn(C)c2C)c1 returned nsP2pro inh inactive.
Screening Nc1ccc(S(=O)(=O)N2CCN(S(=O)(=O)c3c(F)cccc3F)CC2)cc1 returned nsP2pro inh inactive.
For Cc1ccc(Cl)cc1NC(=O)c1cnc(N2CCCCC2)c2ccccc12 the results were nsP2pro inh inactive.
For O=S(=O)(Nc1ccccc1)c1ccc(NCc2ccc(Br)cc2O)cc1 the results were nsP2pro inh inactive.
`CC(=O)c1ccc(NC(=O)N[C@H]2CO[C@H]3[C@@H]2OC[C@@H]3Nc2nccc(-c3ccco3)n2)cc1` gave nsP2pro inh inactive.
